PubChem BioAssay (NCATS)
Results filed as inconclusive are left out. Entries that show only a call come without a potency. Active and inactive are the calls of the source. Calls come from the whole dose curve; as a rule, active = well fitted inhibition curve with a large enough effect; inconclusive = small, poorly fitted or top-dose-only effect; inactive = flat fitted curve, though single readings scatter.

Molecular target: Glutathione peroxidase 1 (Homo sapiens) (UniProt P07203)
Assay: Primary qHTS Assay for Inhibitors of Recombinant Selenoprotein Glutathione Peroxidase 1 (GPX1) (AID 1845191); note: nearly all actives have a fitted effect of over 65% in size
Settings: recombinant GPX1, GR-coupled NADPH fluorescence, 15 min; series mostly up to 27.7 µM
Summary of the method: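 10 nM GPX1 + cpd, 30 min RT; start w/ 1 mM GSH, 0.5 mM cumene hydroperoxide, 0.5 mM NADPH, 100 nM GR, 0.01% BSA; buffer 50 mM Tris-HCl pH 7.5, 2 mM EDTA, 150 mM NaCl; Fl 340/450, 0 & 15 min.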

Chain of Glutathione peroxidase 1 (Homo sapiens) (P07203 whole entry, looked up): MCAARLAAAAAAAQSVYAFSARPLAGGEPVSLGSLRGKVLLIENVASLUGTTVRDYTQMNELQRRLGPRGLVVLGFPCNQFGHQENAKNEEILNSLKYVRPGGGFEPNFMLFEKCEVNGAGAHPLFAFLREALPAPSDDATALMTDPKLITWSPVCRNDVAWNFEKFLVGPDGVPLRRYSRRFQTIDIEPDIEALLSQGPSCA

SMILES	Potency
CC1(C)C[C@H]2C=C(C=O)[C@]3(C(=O)O)C[C@]3(C)[C@H]2C1	inactive
C=C1CC[C@]2(C(=O)O[C@@H]3O[C@H](CO)[C@@H](O)[C@H](O)[C@H]3O)CC[C@]3(C)C(=CCC4[C@@]5(C)C[C@H](O)[C@@H](O[C@@H]6O[C@H](C(=O)O)[C@@H](O)[C@H](O)[C@H]6O)[C@](C)(C=O)C5CC[C@]43C)C2C1 (some centres undefined)	inactive
O=C(CCCCC1CCCCC1)N1CCC(c2cnc[nH]2)CC1	inactive
Nc1ccc(-n2nc(C(F)(F)F)cc2C(F)(F)F)cc1	inactive
CC1(C)C2CC[C@@]34CC(CC[C@H]3[C@]2(C)CC[C@@H]1O[C@@H]1O[C@H](CO)[C@@H](O)[C@H](O)[C@H]1O)[C@](C)(O)C4 (some centres undefined)	inactive
CC(=O)OC1C(O)/C(C)=C\C2C(OC(=O)c3ccccc3)C(C)CC2(OC(C)=O)C(OC(C)=O)C(C)/C=C/C(C)(C)C1OC(C)=O (centres undefined)	inactive
CC1=C2CC(O)(C(C)(C)O)C(O[C@@H]3O[C@H](CO)[C@@H](O)[C@H](O)[C@H]3O)CC(C)C2CC1=O (some centres undefined)	inactive
C=CCC/C=C/C#CCCCCCCCC[C@H]1C(=O)O[C@H](C)[C@@H]1O	inactive
CC(=O)C1CCC(=O)N1Cc1ccccc1 (centres undefined)	inactive
O=C(O)CCc1cccc(O)c1O[C@@H]1O[C@H](CO)[C@@H](O)[C@H](O)[C@H]1O	inactive
CC(=O)/C=C/[C@H]1[C@](C)(O)[C@@H](O)[C@H](O)C2C(C)(C)CCC[C@@]21C (some centres undefined)	inactive
C[C@@H]1O[C@@H](O[C@H]2[C@H](O[C@H]3[C@H](O[C@H]4CC[C@@]5(C)C(CC[C@]6(C)C5CC=C5[C@@H]7CC(C)(C)C[C@@H](O)[C@]7(C)CC[C@]56C)[C@@]4(C)CO)O[C@H](C(=O)O)[C@@H](O)[C@@H]3O)O[C@H](C(=O)O)[C@H](O)[C@@H]2O)[C@H](O)[C@H](O)[C@H]1O (some centres undefined)	inactive
COc1ccc(C(=O)NCc2cc(C(C)C)no2)cc1OC1CCN(C)CC1	inactive
COc1cc(C(CO)CO[C@@H]2O[C@H](CO)[C@@H](O)[C@H](O)[C@H]2O)ccc1O (some centres undefined)	inactive
COc1ccc(C2OCC3C(c4cc(OC)c5c(c4)OCO5)OCC23)cc1OC (centres undefined)	inactive
CC1(C)CCC[C@@]2(C)[C@H]1[C@H](O)C=C(CO)[C@]2(O)CO	inactive
NC(Cc1c[nH]c2ccc(O)cc12)C(=O)O (centres undefined)	inactive
C=C1C(O)CCC2(C)CC3(OC)OC(=O)C(C)=C3CC12 (centres undefined)	inactive
O=C1NC(=O)/C(=C/c2cccc(C(F)(F)F)c2)S1	inactive
CC(=O)NCC1CN(c2ccc(-c3ccc(CNCc4cn[nH]n4)cc3)c(F)c2)C(=O)O1 (centres undefined)	inactive

SMILES	Potency
C/C=C(\C)C(=O)OC1C2(O)CC3=C4CC(=O)OC(c5ccoc5)C4(C)CCC3C(C)(C2=O)C(C(OC(C)=O)C(=O)OC)C1(C)C (centres undefined)	inactive
CC(=O)/C=C/C1C(C)CC(O[C@@H]2O[C@H](CO)[C@@H](O)[C@H](O)[C@H]2O)CC1(C)C (some centres undefined)	inactive
CC1(C)Oc2ncnc(N)c2N=C1c1ccc(C2CCC(CC(=O)O)CC2)cc1 (centres undefined)	inactive
Cn1cc(Nc2cnccc2C(=O)O)c2cccnc21	inactive
COc1cccc(C(=O)NCCNc2nc3cc(C)cc(C)c3cc2C#N)c1	inactive
O=C(O)c1ccnc2cc(C(OCC3CCC(F)(F)CC3)c3ccccc3Cl)[nH]c12 (centres undefined)	inactive
OC[C@H]1O[C@@H](OCc2ccccc2)[C@H](O)[C@@H](O)[C@@H]1O	inactive
Cc1ccc(COC(=O)N2CC[C@@H](CNc3ncccn3)[C@@H](F)C2)cc1	inactive
C=C1C(OC(C)=O)CCC2(C)CC3(O)OC(=O)C(C)=C3CC12 (centres undefined)	inactive
CC1CCC23COC(=O)C2=CC(O)CC3C1(C)CCc1ccoc1 (centres undefined)	inactive
C[C@H]1CC[C@@]2(OC1)O[C@H]1CC3C4CC[C@H]5C[C@@H](O[C@@H]6O[C@H](CO)[C@H](O[C@@H]7O[C@H](CO)[C@@H](O)[C@H](O[C@@H]8OC[C@@H](O)[C@H](O)[C@H]8O)[C@H]7O[C@@H]7O[C@H](CO)[C@@H](O)[C@H](O)[C@H]7O)[C@H](O)[C@H]6O)[C@H](O)C[C@]5(C)C4=CC(=O)[C@]3(C)[C@H]1[C@@H]2C (some centres undefined)	inactive
O=C(OCC(O)CO[C@@H]1O[C@H](C(=O)O)[C@@H](O)[C@H](O)[C@H]1O)c1ccccc1 (some centres undefined)	inactive
C[C@@H]1C[C@@H](O)[C@@]23CO[C@]2(CO)CCC[C@@H]3[C@@]12C[C@@H](c1ccoc1)OC2=O	inactive
C[C@H]1/C=C/C=C/C=C/C=C/C=C/[C@@H](O)[C@H](C(=O)O)[C@H](O)C[C@H](O)CCC[C@H](O)C[C@H](O)C[C@H](O)[C@@H](C)C(=O)O[C@@H]1C	inactive
C=C1C(OC(C)=O)[C@@]23CCC4[C@](C)(C(=O)O)CCC[C@@]4(C)[C@]2(O)CC[C@H]1C3 (some centres undefined)	inactive
C=C(CCO)C(=O)OCC1OCC(OC(=O)C(=C)CCO[C@@H]2O[C@H](COC(=O)C(=C)CCO[C@@H]3O[C@H](CO)[C@@H](O)[C@H](O)[C@H]3O)[C@@H](O)[C@H](O)[C@H]2O)C(O)C1O (some centres undefined)	inactive
CC1(C)CC[C@]2(C(=O)O[C@@H]3O[C@H](CO)[C@@H](O)[C@H](O)[C@H]3O)CC[C@]3(C)C(=CCC4[C@@]5(C)CC[C@H](O[C@H]6O[C@H](CO)[C@@H](O)[C@H](O[C@@H]7O[C@H](CO)[C@@H](O)[C@H](O)[C@H]7O)[C@H]6O)C(C)(C)C5CC[C@]43C)[C@@H]2C1 (some centres undefined)	inactive
CCCC(=O)Nc1cccc(NC(=O)c2ccccc2Br)c1	inactive
Cc1cc(O[C@@H]2O[C@H](COC(=O)CC(=O)O)[C@@H](O)[C@H](O)[C@H]2O)c(C(C)C)cc1O	inactive
